# Source: PubChem BioAssay (National Center for Advancing Translational Sciences (NCATS))
# This is one part of a sample in which hits are shown more often than they occur.
# Pf Dd2 growth: blocks in vitro growth of P. falciparum Dd2; P. falciparum Dd2 growth, SYBR Green, 72 h; Potency, µM (top dose mostly 28.9 µM), for inactives: at the top dose activity, negative = inhibition, actives largely listed as inhibitors; 4.3% of 120,000 active; AID 1347417; active = well fitted inhibition curve with a large enough effect;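 also: plate controls were DMSO vehicle for no effect and reference drug for full effect; nearly all actives have a fitted effect of over 65% in size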
#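 Infected erythrocytes (Dd2, 0.3% parasitemia, 2.5% hematocrit final) are added to compound in RPMI-1640/Albumax II medium, grown 72 h at 37C in low oxygen, then lysed with saponin/Triton-X containing SYBR Green and read by fluorescence.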
# * marks the source's active call; other numbers are inactive results; i = inactive; [ ] = remark or other dose. Potency is read from the fitted curve at half-maximal effect.
SMILES,Pf Dd2 growth
O=C(Nc1cccc(Cl)c1)N1CCC(n2cnnc2C2CC2)C1 (stereo unspecified),9.9%
COC[C@@H]1CN(C(=O)c2ccc(OC)cc2OC)C[C@H]1C(N)=O,16.2%
COCc1nc(C2CCCN(C(=O)c3ccccc3F)C2)no1 (stereo unspecified),33.7%
CNC(=O)[C@@H]1CN(C(=O)Cc2cccc(Cl)c2)C[C@H]1CO,-4.1%
CNC(=O)[C@@H]1CN(C(=O)CCCc2c[nH]c3ccccc23)C[C@H]1c1n[nH]c(C)n1,4.3%
O=C(O)C[C@@H]1CCN(C(=O)Cc2ccccc2)C[C@@H]1CCN1CCC[C@H]1C(=O)O,12.0%[44.1 µM]
COCCc1nn2c(=O)cc(COC(=O)c3cccs3)nc2s1,45.3%[5.79 µM]
O=C1CCN(S(=O)(=O)c2ccccc2)CCCN(Cc2ccc3[nH]ccc3c2)CCN1,11.2µM*
COc1cccc(CN2Cc3cc(NC(=O)c4cccs4)ccc3OCC2=O)c1,i
O=C(CSc1nc2c([nH]c3ccccc32)c(=O)n1-c1ccc(F)cc1)N1CCCCC1,17.3%
Cn1ncc2c(C(=O)NCc3cccnc3)cc(-c3ccc(Cl)cc3Cl)nc21,i
COc1ccc(F)c(-c2nc(CN3CCN4C(=O)CNC(=O)C4C3)c(C)o2)c1 (stereo unspecified),6.2%
CC(=O)N1CCc2c(sc3c2c(=O)n(-c2cccc(Cl)c2)c(=O)n3Cc2ccc(F)cc2Cl)C1,11.2µM*
CN1C(=O)CCC2(CNC(=O)c3cccn3C)CCC=C12 (stereo unspecified),i
CC1=C[C@@H](CNCCN(C)C)[C@H](C(C)C)C[C@H]1Cc1nnc(-c2ccc(C)cc2)o1,2.24µM*
COc1ccc2[nH]c(C(=O)N3CCCN(S(=O)(=O)c4ccccc4)CCC(=O)NCC3)cc2c1,12.6µM*
COc1cc(OC)cc(C(=O)NCC2CCCN(C(=O)C3=C(C)OCCO3)C2)c1 (stereo unspecified),-6.2%
CN(Cc1cn(-c2ccccc2)nn1)Cc1noc2c1CCCC2,3.0%
COCC(=O)NC[C@H]1OC[C@@H](NCc2ccccc2F)[C@@H]1O,1.1%[44.1 µM]
O=C(NCC1CCN(Cc2ccccn2)C1)Nc1ccccc1Cl (stereo unspecified),i
Cc1cccc(CNC(=O)c2ccc3c(c2)c(C)c(C)n3Cc2ccccc2)c1,-3.3%
Cn1ccc2c(C(=O)NCc3cccnc3)nc(-c3cncnc3)cc21,25.2%[44.1 µM]
O=C(NCCc1cccs1)C1CN(S(=O)(=O)c2cccnc2)CC12CCCCC2 (stereo unspecified),-5.0%
CCOc1ccccc1C(=O)N1CCC(c2n[nH]c(=O)n2-c2ccccc2)CC1,-19.9%
COc1ccc2cc(C3CN(C(=O)c4cccn4C)CCO3)ccc2c1 (stereo unspecified),i
SMILES,Pf Dd2 growth
Cc1c(C(=O)OCCOc2ccccc2)[nH]c2c1C(=O)CC(c1ccc(C(C)(C)C)cc1)C2 (stereo unspecified),3.98µM*
CCc1ccc(CNCc2c(C(=O)O)n(Cc3ccc(C)cc3)c3cc(C)ccc23)cc1,5.01µM*
Cc1ccc(C)c(NC2=C(c3ccc(C(F)(F)F)cc3)C(=O)c3ccccc32)c1,1.41µM*
CC1(C)[C@H]2CC[C@@H](CNC(=O)c3cccc(Br)c3)[C@@H]1C2,11.2µM*
CNC(=O)[C@@H]1C[C@@H](n2cc(C(C)(C)NC(=O)CC3CCCC3)nn2)CN1,-9.6%
COCCCNC(=O)CSC1=Nc2ccccc2C2=NC(CCC(=O)NCc3ccccc3OC)C(=O)N12 (stereo unspecified),i
CCCN1CCCC12Cc1ccccc1CN(C(=O)CCCC(=O)O)C2 (stereo unspecified),-20.1%
OCC1CN(Cc2ccoc2)CCC12CCN(Cc1cccc(O)c1)CC2 (stereo unspecified),7.4%
O=C(c1ccccc1)N1CCC(N2CC3CC(C2)[C@H]2CCCC(=O)N2C3)CC1 (stereo partly specified),11.6%
O=c1c2[nH]c3ccccc3c2nc(SCc2ccccc2F)n1-c1ccc(F)cc1,33.2%
CC(C)n1cnnc1CN(C)Cc1cn(-c2ccccc2)nn1,-14.1%
CCc1ccc(NC(=O)c2ccc3c(c2)N(Cc2ccc(C)cc2)CCS3)cc1,8.91µM*
CCc1cc(C(=O)N[C@@H]2COCC[C@@H]2OCc2ccccc2)cc(=O)[nH]1,-1.6%
Cc1cnc(C2CC2)n1C1CCN(C(=O)NC(C)C)CC1,-13.6%
O=C1c2ccccc2-c2onc3c(NCCO)cc(NC4CCCCC4)c1c23,8.91µM*
COc1ccc(Cn2c(C3CCN(C(=O)c4ccsc4)CC3)n[nH]c2=O)cc1,-20.6%
NCc1cn[nH]c1-c1ccccc1,7.2%
O=C(NCc1ccc(C(F)(F)F)cc1)C1CCCN(c2nc3ncccc3o2)C1 (stereo unspecified),i
Cc1cccnc1C(=O)N1C[C@@H](CO)[C@H](c2nc(C3CC3)no2)C1,0.9%
O=C(O)Cn1c(-c2cccs2)cc2cc(Cl)ccc21,-15.4%
O=[S+]1([O-])NC2(CCN(Cc3cccc4ccccc34)CC2)CNc2ccccc21,-11.5%
COc1ccc(Cl)cc1NC(=O)CCC1CCCN(Cc2ccc(C)s2)C1 (stereo unspecified),12.6µM*
O=C(O)C1CC2(CCN(Cc3cc4ccccc4o3)CC2)CN1C(=O)C1CC1 (stereo unspecified),-9.7%
O=C(Nc1ccccc1)N1CC(Oc2ccc(-c3noc(-c4ccncc4)n3)cc2)C1,-17.9%
Cn1ncc(CN2CCc3nc(-c4ccc(F)cc4F)[nH]c3C2)c1C1CC1,11.2µM*
SMILES,Pf Dd2 growth
CCCN(CCC)C(=O)C1CCCN(c2ncnc3onc(-c4ccc(F)cc4)c23)C1 (stereo unspecified),-9.0%
Cn1c(C(=O)NC2CCN(Cc3ccccc3)CC2)cc2c1CCN(Cc1ccccc1)C2,-19.3%
NCCCC(=O)N1CCCC2(Cc3ccccc3CN2C(=O)c2ccccc2)C1 (stereo unspecified),7.4%
COCCC1(NC(=O)C2CC2)CCN(S(C)(=O)=O)CC1,22.6%
COc1ccc(Nc2cnc3ccc(-c4ccc(OC)c(OC)c4)nn23)cc1OC,i
CCOC(=O)N1CCc2c(sc(NCc3cccc(F)c3)c2C(=O)Nc2ccc(OCC)cc2)C1,12.6µM*
Cc1ccc(Cl)cc1-n1ncc2c(N3CCCCCC3)ncnc21,17.5%
CC(C)CNC(=O)C1Cn2cccc2C(=O)N1Cc1ccccc1 (stereo unspecified),i
Cc1ccc(-c2cn3c(n2)sc2cc(C(=O)NCCCc4ccccc4)ccc23)c(C)c1,5.01µM*
COc1ccc(-c2ccc3nc(-c4ccc(SC)cc4)oc3c2)c(OC)c1OC,i
COc1ccc(Cn2c(C(=O)O)c(CNC3CCCC3)c3ccc(OC)cc32)cc1,-22.3%
COc1ccc(NC(=O)C[C@H]2NC(=O)c3ccccc3NC2=O)cn1,i
Cc1cnccc1CNC(=O)c1cc(COc2ccc3c(c2)OCO3)[nH]n1,-10.6%
Cc1cc(C(=O)N2CCC3(CC2)CC(N(Cc2ccc(F)cc2)C2CC2)CCO3)n(C)n1 (stereo unspecified),i
CCOC(=O)c1ccc(NC(=O)c2cn(-c3ccccc3)nc2-c2ccc(C)cc2)cc1,4.4%
CN(C)C(=O)C1CN(C(=O)c2ccccc2OC(F)(F)F)CC12CCOCC2 (stereo unspecified),5.1%
CCOc1ccc(NC(=O)Cn2nc(Cc3cccnc3)c3ccccc3c2=O)cc1,-24.1%
O=c1[nH]c2cc3c(cc2cc1CN1CC[C@H](O)C1)OCO3,-20.5%
CNC(=O)CCn1ncc2cc(OC3CCc4cccc(-c5ccc(O)c(F)c5)c43)ccc21 (stereo unspecified),i
